# Screening data as filed in PubChem.
# A selection: hits, their analogues and other compounds. The true share with any hit is near 3.6%.
# PHOSPHO1 inh = inhibitors of human PHOSPHO1 phosphatase; Q8TCT1; hit rate 1.1% among 290,000; inhibition, % at 13.3 µM; recombinant PHOSPHO1, absorbance phosphatase assay; AID 1565; in the data active = inhibition above about 60%
# Target sequence (Q8TCT1 whole entry, looked up): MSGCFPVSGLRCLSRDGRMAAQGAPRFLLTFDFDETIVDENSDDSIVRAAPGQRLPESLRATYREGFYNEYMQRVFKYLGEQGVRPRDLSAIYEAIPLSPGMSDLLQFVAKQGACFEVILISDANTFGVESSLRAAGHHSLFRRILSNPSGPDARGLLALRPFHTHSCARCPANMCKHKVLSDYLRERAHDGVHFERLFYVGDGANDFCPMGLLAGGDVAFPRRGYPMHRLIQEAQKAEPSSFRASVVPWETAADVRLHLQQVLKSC
# Wnt bcat act = activates Wnt/beta-catenin signaling in a reporter cell assay | activator, plate reader | activation, % at 9.35 µM | hit rate 1.2% among 300,000; in the data active = activation above about 30%, passing the limit was not always enough; inconclusive = no clear call, values can overlap the other calls;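 note: 0% = neutral control wells and 100% = positive control wells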
# esBAF inh = inhibitors of esBAF chromatin remodeling in mouse ES cells; Bmi1-luciferase knock-in reporter, 24 h; 100% = twice the neutral-well signal; reporter increase, % at 12.5 µM; hit rate 2% among 350,000; in the data active = activation above about 40%; inconclusive = no clear call, values can overlap the other calls;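 note: 0% = median of the plate's neutral control wells and 100% = double that signal; a rise in the Bmi1 reporter signal indicates esBAF inhibition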
# APOBEC3G inh = inhibitors of human APOBEC3G DNA deaminase; Q9HC16; recombinant A3G, ssDNA deamination FAM/TAMRA fluorescence; AID 493012; hit rate 0.28% among 330,000; inhibition, % at 20 µM;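 active = inhibition of at least 40% at 20 µM, with no more than 30% in the related APOBEC3A deaminase screen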;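 note: plate controls were DMSO wells with A3G for no effect and wells lacking A3G enzyme for full effect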
# Target sequence (Q9HC16 whole entry, looked up): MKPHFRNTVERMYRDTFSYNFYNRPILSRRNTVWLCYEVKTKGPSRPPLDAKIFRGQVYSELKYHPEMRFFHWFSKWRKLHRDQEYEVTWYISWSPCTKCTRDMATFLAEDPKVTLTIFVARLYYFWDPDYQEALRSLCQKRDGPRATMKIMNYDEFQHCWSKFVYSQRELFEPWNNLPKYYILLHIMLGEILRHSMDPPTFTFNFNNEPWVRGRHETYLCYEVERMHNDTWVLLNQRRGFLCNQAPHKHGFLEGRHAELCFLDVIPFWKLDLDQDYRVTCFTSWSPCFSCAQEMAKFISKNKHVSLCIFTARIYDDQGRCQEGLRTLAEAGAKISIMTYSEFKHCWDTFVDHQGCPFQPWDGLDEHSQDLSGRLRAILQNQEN
# MITF act = activators of MITF-driven TRPM1 promoter activity in SK-MEL-5 cells. activation, % at 12.5 µM. SK-MEL-5 TRPM1-promoter luciferase, 24 h; % of positive control, neutral wells = 0. AID 588334. hit rate 0.75% among 300,000;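 active = mean activation of at least 80% with every replicate also reaching 80%; inconclusive = mean reaches 80% but some replicate falls short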;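 note: 0% = neutral control wells and 100% = parthenolide positive control wells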
# APOBEC3A inh = blocks human APOBEC3A ssDNA deamination; P31941; recombinant A3A, FAM/TAMRA ssDNA deamination fluorescence; inhibition, % at 20 µM; hit rate 0.41% among 330,000; AID 493011;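 active = at least 40% inhibition at 20 µM here, with at most 30% in a related deaminase screen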;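 note: plate controls were A3A with DMSO for no effect and wells lacking A3A enzyme for full effect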
# * hit, by the source's call; u = inconclusive; x = not tested or not shown.
SMILES,PHOSPHO1 inh,Wnt bcat act,esBAF inh,APOBEC3G inh,MITF act,APOBEC3A inh
COCCNc1nc2cc(-c3ccc(C)cc3)sc2c(=O)n1C,x,-1.4,54.8*,x,x,x
c1ccc(OCc2nn3c(Cn4nnc5ccccc54)nnc3s2)cc1,82.6*,x,-1.9,39.4,7.5,5.2
O=C(Nc1ccccn1)c1ccc(Cl)c(S(=O)(=O)N2CCCC2)c1,x,2.8,56.4*,-11.1,41.4,-1.7
COc1ccc(NC(=O)Nc2ccc3c(c2)C(=O)N([C@@H](C)CO)C[C@@H](C)[C@H](CN(C)CC2CCCCC2)O3)cc1,x,x,-2.5,x,x,x
O=C(O)C[C@H]1C=C[C@H](NC(=O)Nc2cc(F)ccc2F)[C@@H](CO)O1,x,x,5.0,x,x,x
N#CCc1nc2n(n1)Cc1ccccc1-2,42.0,x,-5.0,-11.2,6.5,-4.6
Cc1ccc(S(=O)(=O)NCC[C@H]2CC[C@H](NC(=O)CC3CC3)[C@H](CO)O2)cc1,x,x,1.5,x,x,x
CCC(C)(C)C1CCc2c(sc(N)c2C(N)=O)C1 (stereo not given),-32.0,-2.5,16.1,-6.9,-20.4,-3.8
C[C@H]1CN([C@@H](C)CO)C(=O)Cc2cc(NS(C)(=O)=O)ccc2O[C@H]1CN(C)S(C)(=O)=O,x,x,1.5,x,x,x
CC(C)n1c(=S)[nH]c2ccccc21,83.7*,x,-11.9,14.5,0.1,-1.6
Cc1nc(SCCc2ccccc2)[nH]c(=O)c1C,22.4,x,49.9*,-4.1,-11.2,-2.7
C[C@H]1CN([C@@H](C)CO)C(=O)c2c(c3ccccc3n2C)-c2ccccc2CO[C@H]1CN(C)C(=O)Nc1ccc2c(c1)OCO2,x,x,60.0*,x,x,x
C[C@H](CO)N1C[C@H](C)[C@@H](CN(C)Cc2ccncc2)Oc2ccc(NC(=O)CCCCCC(=O)Nc3ccccc3N)cc2CC1=O,x,x,0.9,x,x,x
CCNC(=S)Nc1ccc2c(c1)oc1ccccc12,x,38.4*,63.3*,-11.9,u,-5.3
CCOc1ccc2oc(C(=O)Nc3ccc4c(c3)OCO4)c(C)c2c1,12.0,1.7,x,-8.0,89.8*,0.0
Cc1ccc(NC(=O)CS(=O)c2ccccc2N)c(C)c1 (stereo not given),18.7,-2.9,50.4*,-6.3,14.4,-2.0
Cc1ccccc1S(=O)(=O)N(C)C[C@H]1OCc2ccccc2-c2c(n(C)c3ccccc23)C(=O)N([C@@H](C)CO)C[C@@H]1C,x,x,-2.0,x,x,x
C=C(C)CSc1nc2sc3c(c2c(=O)n1C1CCCCC1)CCN(C)C3,15.7,-3.7,0.8,-0.1,2.9,-2.9
COc1ccc([N+](=O)[O-])cc1NC(=O)COC(C)=O,64.7*,0.4,x,-7.0,6.6,5.4
COc1ccc(-c2cn3cc(Cl)ccc3n2)cc1OC,5.1,14.6,69.1*,4.6,37.7,5.2
Cc1ccc(OCc2cc(C(=O)NCCc3cccnc3)no2)cc1C,-22.2,26.3,57.9*,-5.8,54.9,-4.9
Cn1cnc(S(=O)(=O)N2CCCC(c3cc(C(=O)Nc4ccc(F)c(Cl)c4)no3)C2)c1 (stereo not given),x,-0.2,53.3*,x,x,x
CC=Cc1ccc2n(c1=O)C[C@H]1[C@H](CO)[C@@H](C(=O)NCCC)N(CCC(F)(F)F)[C@@H]21 (mixture of isomers),x,x,-2.2,x,x,x
O=C(CN1CCOCC1)NCC[C@@H]1CC[C@@H](NC(=O)Cc2ccccn2)[C@@H](CO)O1,x,x,1.9,x,x,x
O=C(c1ccc2oc(CCCc3ccccc3)nc2c1)N1CCCC1,18.5,34.7*,70.9*,4.0,64.0,0.7
SMILES,PHOSPHO1 inh,Wnt bcat act,esBAF inh,APOBEC3G inh,MITF act,APOBEC3A inh
CC(C)NC(=O)c1ccc2c3n(nc2c1)-c1ccccc1CO3,13.3,17.6,-45.0,-0.9,-13.1,-0.8
Cc1cccnc1NC(=S)NCCc1ccccc1,-63.6,39.6*,u,-6.7,u,-2.2
CCC(=O)N(C)C[C@H]1Oc2ncc(-c3ccccc3F)cc2C(=O)N([C@H](C)CO)C[C@@H]1C,x,x,0.7,x,x,x
Cc1ccc(N2C(=O)c3ccccc3NC2(C(=O)O)c2ccccc2)cc1Cl (stereo not given),23.3,56.5*,60.0*,-6.0,34.3,-1.9
CO[C@H]1CN(C)C(=O)c2cc(NC(=O)C3CCC3)ccc2OC[C@H](C)N(C)C[C@@H]1C,x,x,-2.2,x,x,x
O=C(Cc1ccccc1)Nc1nc(-c2cccs2)cs1,8.5,-0.2,65.4*,-5.1,u,-1.9
O=C(C[C@H]1CC[C@@H](NC(=O)c2ccncc2)[C@H](CO)O1)NCCc1ccncc1,x,x,0.3,x,x,x
CSc1nnc(NC(=O)c2cc3ccccc3oc2=O)s1,-9.3,-1.2,54.0*,-3.3,x,-1.3
C[C@H]1CCCCO[C@H](CN(C)Cc2ccc3c(c2)OCO3)[C@@H](C)CN([C@@H](C)CO)C(=O)c2cc(NC(=O)Cc3ccccc3)ccc2O1,x,x,-2.1,x,x,x
C#CCNC(=O)/C=C/c1ccc(C)cc1,-6.3,27.5,32.3,-15.3,91.4*,-1.3
Cc1ccc(S(=O)(=O)N[C@H]2CC[C@@H](CCNC(=O)C3CCCCC3)O[C@@H]2CO)cc1,x,x,1.3,x,x,x
CO[C@H]1CN(C)C(=O)c2cc(NC(=O)Nc3ccc4c(c3)OCO4)ccc2OC[C@H](C)NC[C@@H]1C,x,x,54.8*,x,x,x
CCc1cc(/C(Cc2ccccn2)=N\O)c(O)cc1O,-2.0,-0.2,18.8,-3.1,-14.1,2.6
CCCC[n+]1c(-c2ccc(Cl)cc2Cl)csc1Nc1ccccc1,-6.8,x,5.6,-8.2,32.6,-4.7
CCCC(=O)Nc1c2c(nn1-c1ccc(C)cc1C)CSC2,71.7*,x,3.3,-3.2,11.4,-6.4
Nc1ccc(Oc2cc(N)cc(Oc3ccccc3)c2)cc1,x,u,3.0,-4.8,86.6*,-2.8
c1coc(-c2nn3c(-c4ccco4)nnc3s2)c1,83.5*,x,-4.8,9.8,x,20.5
COc1ccc(NC(=O)Nc2ccccc2OC)cc1,13.9,15.7,47.7*,-4.5,u,-1.5
CCNC(=O)C[C@@H]1CC[C@@H]2[C@H](COc3ccc(NS(C)(=O)=O)cc3C(=O)N2C)O1,x,x,1.6,x,x,x
COCC(=O)Nc1ccc2c(c1)[C@@H]1C[C@@H](CC(=O)NC3CCCC3)O[C@@H](CO)[C@@H]1O2,x,x,3.6,x,x,x
CCn1cnc2cc(NCc3ccc(C)cc3)ccc21,19.8,x,u,-2.0,119.0*,-4.7
Cc1cc(C(=O)Nc2ccccc2)oc1C,-1.6,x,x,-7.6,112.5*,-1.4
COCC#Cc1cnc2c(c1)C(=O)N([C@H](C)CO)C[C@@H](C)[C@@H](CN(C)Cc1ccc3c(c1)OCO3)O2,x,x,-3.9,x,x,x
CCCCC(=O)N1CCN(c2nc3ccc(Br)cc3s2)CC1,-16.2,1.7,34.7,-5.6,10.0,-3.5
CC(=O)Nc1ccc(/C(C)=N/NC(=O)c2ccc(CN3CCOCC3)cc2)cc1,-3.7,0.8,x,-5.5,-7.9,1.8
Cc1occc1-c1nnc(SC(C)C(=O)Nc2ccccc2F)o1 (stereo not given),x,41.8*,x,-4.3,57.5,-0.2
